Among all 1,200 compounds or so, about 210 (18%) were called active. Cut-off read from the data, not from the text of the source: active = inhibition above about 30%; inactive = the rest. Only a sample is shown.
Assay: fluorescence readout artefact check – biochemical, HTRF, uHTS, artefact control for SUMOylation inhibitor project, confirmation (AID 2069)
Conditions: HTRF interference counterscreen, at 35 µM, active compounds read high

Compound	inhibition
CC(C)c1ccc(NC(=S)Nc2cccc3ccccc23)cc1	-7.9% (inactive)
Cc1ccc(C(=O)c2c3ccc(N)cc3nn2CCC(N)=O)cc1	14.2% (inactive)
O=S(=O)(Nc1cc2nc3ccccc3nc2n1Cc1ccccc1)c1ccc(Cl)cc1	24.5% (inactive)
OCCNC(=S)Nc1ccc2nsnc2c1	10.1% (inactive)
C=CCc1cccc(/C=N/NC(=O)CNc2cccc3ccccc23)c1O	4.7% (inactive)
Nc1ccc(-c2nc3ccc(N)cc3[nH]2)cc1	66.3% (active)
CCc1ccc(S(=O)(=O)/N=C2\C=CC(=O)c3ccccc32)cc1	7.75% (inactive)
O=C(CNc1cccc2ccccc12)N/N=C/c1ccccn1	17.4% (inactive)
COc1ccc(OC)c(/C=C2\S/C(=N/NC(=O)c3ccc4ccccc4c3)NC2=O)c1	8.75% (inactive)
COc1cc(/C=N/NC(=O)c2cc(-c3ccco3)nc3ccccc23)cc(OC)c1O	-5.6% (inactive)
CCC(=O)N1CCc2cc(S(=O)(=O)NC(C(=O)NCc3ccc(C)cc3)C(C)C)ccc21 (centres undefined)	-2.25% (inactive)
COCCn1c(-c2ccco2)nc2nc3ccccc3nc21	12.7% (inactive)
COc1ccc(-c2cc(=O)[nH][nH]2)cc1	2.7% (inactive)
CC(=O)C1=C(C)OC2(O)c3ccccc3C(=O)C12O (centres undefined)	-21.7% (inactive)
N#CC(c1nc2ccccc2nc1N1CCCC1)S(=O)(=O)c1cccs1 (centres undefined)	-0.1% (inactive)
Nc1c(C(=O)Nc2ccc(F)cc2)sc2nc(-c3ccco3)ccc12	47% (active)
CCOCCCNC1=C(Cl)C(=O)c2ccccc2C1=O	-7.4% (inactive)
O=C(CN1C(=O)CSC1=O)Nc1ccc(C(=O)O)cc1	1.7% (inactive)
S=c1[nH]nc(-c2cc(-c3ccco3)[nH]n2)n1-c1cccc2ccccc12	-16.1% (inactive)
Cc1cc(/C=C2\C(=O)NN(c3ccccc3)C2=O)c(C)n1-c1ccccc1O	-1.5% (inactive)
COc1ccc(C(=O)Nc2ccc(-c3nnn(CC(=O)NCc4ccco4)n3)cc2)cc1	26.7% (inactive)
O=C(/C=C/c1ccco1)Nc1cccc2cccnc12	2.9% (inactive)
O=c1c2ccccc2nc2n1CCC2	31.4% (active)

Compound	inhibition
COCCn1c(N)c(C(=O)OCc2ccccc2)c2nc3ccccc3nc21	16% (inactive)
O=C1C=C(Nc2ccccc2)c2ccccc2C1=O	-24.5% (inactive)
CN(C)c1cccc2c(S(=O)(=O)N3CCCC3)cccc12	36.4% (active)
COCCNC(=O)Nc1ccc2nc(-c3ccco3)c(-c3ccco3)nc2c1	52.4% (active)
Cc1nc2ccc(NC(=O)NCc3ccco3)cc2s1	31.5% (active)
Cn1cccc1/C=N/NC(=O)c1sc2cc(Cl)ccc2c1Cl	15% (inactive)
N#CC(c1nc2ccccc2nc1N1CCCC1)S(=O)(=O)c1ccccc1 (centres undefined)	1.75% (inactive)
NC(=O)CC(NC(=O)Cc1ccc(Br)cc1)c1ccc(NCCc2ccccc2F)c([N+](=O)[O-])c1 (centres undefined)	5.95% (inactive)
Cc1cc(C)cc(Oc2coc3c(CN(C)C)c(O)ccc3c2=O)c1	48.2% (active)
N#Cc1cnn2c(-c3ccccc3)ccnc12	36.5% (active)
CCc1ccc(NC(=S)Nc2cccc3cnccc23)cc1	3.45% (inactive)
CC(=O)c1cccc(NC(=S)Nc2cccc3ccccc23)c1	0.85% (inactive)
Cc1cc(C(=O)N/N=C/c2ccc(-c3ccc(C)c(Cl)c3)o2)n[nH]1	4.9% (inactive)
COc1ccc2nc(-c3ccco3)c(-c3ccco3)nc2c1	33.1% (active)
[O-]/C(=C(\C(=S)Nc1cccc2ccccc12)[n+]1cccc(CO)c1)c1ccc(Cl)s1	-14.8% (inactive)
CCc1ccc2c(c1)c1nc(C)sc1n2CC	0.45% (inactive)
Cc1ccc(NC(=O)CN2C(=O)S/C(=C\c3ccc(-c4cccc(C(=O)O)c4C)o3)C2=O)cc1C	26.3% (inactive)
O=C(Nc1nc(-c2ccccc2)cs1)c1ccccc1NS(=O)(=O)c1ccc(F)cc1	9.2% (inactive)
Nc1ccc2c(c1)sc1ccccc12	-9.65% (inactive)
COc1cccc2c(SCC(=O)N/N=C/c3ccc(O)cc3O)cc(C)nc12	15.7% (inactive)
Cc1cc(C)cc(NC(=S)Nc2cccc3cnccc23)c1	-5.7% (inactive)
O=C1CC(c2ccco2)CC(O)=C1C=Nc1cc(Cl)ccc1O (centres undefined)	-2.5% (inactive)
COc1cccc2c1C(=O)c1ccc3ccccc3c1C2=O	5.5% (inactive)

Compound	inhibition
O=C(N/N=C/c1ccc(-c2ccc(Cl)c(C(=O)O)c2)o1)c1cc2c(ccc3ccccc32)o1	50.7% (active)
Oc1ccc(NCc2cccc(OCc3ccccc3)c2)cc1	-19.4% (inactive)
O=C(Cc1cc(=O)[nH][nH]1)N/N=C/c1cccc2ccccc12	-6.95% (inactive)
COc1ccc(-n2c(NC(=O)c3ccco3)c(C#N)c3nc4ccccc4nc32)cc1	4.15% (inactive)
Cc1ccc(/C=C2\SC(=S)N(c3cccnc3)C2=O)o1	4.85% (inactive)
COc1ccccc1NC(=O)Cn1nc(C)n2cccc2c1=O	-4.55% (inactive)
CCCCC(=O)NC(c1ccccc1Cl)c1ccc2cccnc2c1O (centres undefined)	-42.6% (inactive)
COc1cc(OC)c2c(O)c3c(c(-c4c5c(c(O)c6c(OC)cc(OC)cc46)CO[C@@H](C)[C@H]5O)c2c1)[C@H](O)[C@H](C)OC3	11% (inactive)
COc1cc(NC(=O)c2cnc(N)s2)cc(C(=O)Nc2cccc(C(F)(F)F)c2)c1	8.1% (inactive)
CCOC(=O)c1c(C)oc2c1c(C=NCCO)c(O)c1ccccc12	5.4% (inactive)
CSc1ccc(-c2cc(=O)c3ccccc3o2)cc1	60.2% (active)
O=C1CC(c2ccco2)CC(O)=C1C=Nc1cc(Cl)ccc1Cl (centres undefined)	1.35% (inactive)
CC(=O)Nc1ccc(S(=O)(=O)Nc2cccn(Cc3ccc(C)cc3)c2=O)cc1	1.85% (inactive)
CCOC(=O)c1c(NC(=O)c2ccco2)n(C2CCCCC2)c2nc3ccccc3nc12	21.2% (inactive)
Cc1ccc(N=C2NC(=O)/C(=C\c3ccco3)S2)cc1	-0.45% (inactive)
C[n+]1cccc2c(Br)ccc([O-])c21	-20.8% (inactive)
COCCN(CCOC)c1nc(N)c2c(N)nc3c(c2c1C#N)CC(=O)N3Cc1ccc(Cl)cc1	27.9% (inactive)
Cc1ccc(S(=O)(=O)N2CCCCC2)cc1NC(=O)COC(=O)c1c(F)cccc1F	-11.4% (inactive)
C=CCNC(=O)c1c(N)n(-c2cccc(S(N)(=O)=O)c2)c2nc3ccccc3nc12	33% (active)
Oc1cccc2c(NC(=S)Nc3ccc(SC(F)F)cc3)cccc12	-6.1% (inactive)
Cc1ccc(/C=C2\SC(=S)N(/N=C/c3cc([N+](=O)[O-])ccc3O)C2=O)o1	-7.65% (inactive)
N#Cc1c2nc3ccccc3nc2n2cc(NC(=O)c3ccc(F)cc3)ccc12	3% (inactive)
Cc1ccccc1C(=O)Nc1cccc(C(=O)N/N=C/c2cc(Cl)cc([N+](=O)[O-])c2O)c1	-53.5% (inactive)

Compound	inhibition
Cc1c2c(=O)n(-c3nc4ccccc4s3)nc-2cc(O)n1Cc1ccccc1	-12.7% (inactive)
O=C(Nc1ccc2nsnc2c1)N1CCCCC1	12.4% (inactive)
CC(=O)Nc1ccc(S(=O)(=O)Nc2nc3ccccc3nc2Nc2ccc3ccccc3c2)cc1	18.6% (inactive)
Cn1c(-c2ccc(C=O)s2)nc2c3ccccc3c3ccccc3c21	22.3% (inactive)
Cc1ccc(-c2cc(-c3ccccc3O)nc(N/N=C/c3cccnc3)n2)cc1	52.2% (active)
COc1ccccc1NC(=O)Nc1ccnn1Cc1cccs1	63.1% (active)
Cc1ccc(NC(=O)Cn2c(O)c(N=NC(=O)c3cc4ccccc4cc3O)c3ccccc32)cc1	8.55% (inactive)
COc1ccc(S(=O)(=O)C(C#N)c2nc3ccccc3nc2N2CCCCC2)cc1 (centres undefined)	-7.95% (inactive)
CCOc1ccc(C=Nc2cccc3ncccc23)cc1	-2.35% (inactive)
CCCN(CC1CC1)c1nc(N)c2c(N)nc(OC)cc2c1C#N	10.2% (inactive)
COc1cc(/C=C2/C(=O)N(c3ccc([N+](=O)[O-])cc3)N=C2N2CCOCC2)ccc1O	-19.4% (inactive)
CCOc1cc(C2c3c(oc4ccccc4c3=O)C(=O)N2c2nccs2)ccc1O (centres undefined)	-2.15% (inactive)
CCOC(=O)N1CCC(c2cc(=O)n(-c3ccccc3)[nH]2)CC1	2.2% (inactive)
N#Cc1c2ccc(OCC(N)=O)cc2n2ccccc12	35.8% (active)
N#Cc1c(N2CCN(c3ccc(F)cc3)CC2)nc(N)c2c(N)nc3c(c12)CC(=O)N3C1CC1	16.5% (inactive)
COc1ccc(NC(=S)Nc2ccc3nsnc3c2)cc1	15.8% (inactive)
CC1=NOC(=O)/C1=C\c1ccc(-c2cc(Cl)ccc2Cl)o1	11% (inactive)
S=c1[nH]nc(-c2cccnc2)n1/N=C/C=C/c1ccco1	-1.7% (inactive)
COc1ccccc1/C=N/Nc1cc(N(C)C)nc(N(C)C)n1	11.9% (inactive)
COc1ccc(-c2nc(SCC(=O)Nc3cc(C)on3)n[nH]2)cc1	22.4% (inactive)

From PubChem BioAssay AID2069 (Sanford-Burnham Center for Chemical Genomics, 2009)
